Test results: PubChem BioAssay AID1159580 (chemical genetic matrix, 2015)
Screen size: about 5,500 compounds; about 2,000 (36%) were called active. Inconclusive results (about 18%) are left out. Cut-off read from the data, not from the text of the source: active = normalized growth mostly below about 0.91 (no sharp cut-off); inconclusive = no clear call, values can overlap the other calls; inactive = mostly above about 0.92. Some of the results follow.

Assay: chemical genetic growth profiling, strain panel (AID 1159580);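 note: tested at 20 µM; growth read once vehicle control cultures reached saturation at 30 °C; 1 = growth at the plate median or of vehicle wells; lower values mean less growth of the strain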
Details: S. cerevisiae deletion strains, growth OD
[1] = locus YAL013W, strain DEP1, stronger effect = lower value
[2] = locus YDR150W, strain NUM1, stronger effect = lower value
[3] = locus YMR263W, strain SAP30, stronger effect = lower value
[4] = locus YNL128W, strain TEP1, stronger effect = lower value
[5] = locus YNL153C, strain GIM3, stronger effect = lower value
[6] = locus YPL241C, strain CIN2, stronger effect = lower value
[7] = locus YDL101C, strain DUN1, stronger effect = lower value
[8] = locus YHR030C, strain SLT2, stronger effect = lower value

Measured: normalized growth

Cc1nc2n(c(=O)c1CCN1CCC(c3noc4cc(F)ccc34)CC1)CCCC2
inactive: [1] 0.998 | locus YAL040C, strain CLN3, stronger effect = lower value 1.02 | locus YCL061C, strain MRC1 (second series), stronger effect = lower value 1.01 | [2] 1 | locus YDR363W, strain ESC2, stronger effect = lower value 0.988 | locus YER002W, strain NOP16, stronger effect = lower value 1 | locus YGR229C, strain SMI1, stronger effect = lower value 1 | [3] 1 | locus YMR307W, strain GAS1, stronger effect = lower value 1.02 | [4] 1.03 | [5] 1.01 | locus YNL175C, strain NOP13, stronger effect = lower value 1.01 | locus YNL197C, strain WHI3, stronger effect = lower value 1.01 | locus YNL224C, strain SQS1, stronger effect = lower value 1 | locus YOR083W, strain WHI5 (second series), stronger effect = lower value 1 | [6] 1

Cc1cc(CN2CC(C)OC(C)C2)cc(C)c1O (centres undefined)
inactive: [1] 1.01 | locus YBR229C, strain ROT2, stronger effect = lower value 1.01 | [7] 1.09 | [2] 1.08 | locus YEL061C, strain CIN8, stronger effect = lower value 0.997 | locus YGR078C, strain PAC10, stronger effect = lower value 1.02 | [8] 1.03 | locus YHR087W, strain rtc3, stronger effect = lower value 0.976 | locus YJR043C, strain POL32, stronger effect = lower value 1.03 | locus YJR075W, strain HOC1, stronger effect = lower value 1 | locus YKL190W, strain CNB1, stronger effect = lower value 0.974 | locus YLR039C, strain RIC1, stronger effect = lower value 1.05 | locus YLR058C, strain SHM2 (second series), stronger effect = lower value 0.991 | locus YLR085C, strain ARP6, stronger effect = lower value 1.03 | locus YLR262C, strain YPT6, stronger effect = lower value 0.954 | locus YML094W, strain GIM5, stronger effect = lower value 0.996 | locus YMR219W, strain ESC1, stronger effect = lower value 0.997 | [3] 1.05 | [4] 0.988 | [5] 1.04 | locus YNL298W, strain CLA4 (second series), stronger effect = lower value 1.02 | locus YNL322C, strain KRE1, stronger effect = lower value 0.994 | locus YNR030W, strain Alg12, stronger effect = lower value 0.992 | locus YOL006C, strain TOP1, stronger effect = lower value 0.975 | locus YPL055C, strain LGE1, stronger effect = lower value 1.01 | [6] 1.03 | locus YPR135W, strain CTF4, stronger effect = lower value 1.04

O=C(Nc1ccc(Cl)cc1)O/N=C\c1ccn(-c2ccccc2)n1
active: [8] 0.611 | locus YHR205W, strain SCH9, stronger effect = lower value 0.559 | locus YJR066W, strain TOR1 (second series), stronger effect = lower value 0.605 | locus YLR113W, strain HOG1, stronger effect = lower value 0.6 | locus YPL256C, strain CLN2, stronger effect = lower value 0.662
inactive: locus YAR019C, strain CDC15, stronger effect = lower value 0.958 | locus YBL105C, strain PKC1, stronger effect = lower value 0.963 | locus YBR135W, strain CKS1, stronger effect = lower value 0.95 | locus YBR136W, strain MEC1, stronger effect = lower value 0.937 | locus YBR160W, strain CDC28, stronger effect = lower value 0.962 | locus YDL017W, strain CDC7, stronger effect = lower value 0.971 | locus YDL028C, strain MPS1, stronger effect = lower value 0.955 | [7] 0.975 | locus YDL108W, strain KIN28, stronger effect = lower value 0.941 | locus YDL132W, strain cdc53, stronger effect = lower value 0.954 | locus YDL214C, strain PRR2, stronger effect = lower value 0.8 | locus YDR052C, strain DBF4, stronger effect = lower value 0.982 | locus YDR054C, strain cdc34, stronger effect = lower value 0.952 | locus YDR226W, strain ADK1, stronger effect = lower value 0.965 | locus YDR477W, strain SNF1, stronger effect = lower value 0.859 | locus YER123W, strain YCK3, stronger effect = lower value 0.811 | locus YER133W, strain GLC7, stronger effect = lower value 0.882 | locus YFL009W, strain cdc4, stronger effect = lower value 0.961 | locus YFL029C, strain CAK1, stronger effect = lower value 0.955 | locus YFR003C, strain YPI1, stronger effect = lower value 0.96 | locus YFR019W, strain FAB1, stronger effect = lower value 0.956 | locus YFR028C, strain CDC14, stronger effect = lower value 0.953 | locus YGR040W, strain KSS1, stronger effect = lower value 0.876 | locus YGR052W, strain FMP48, stronger effect = lower value 0.845 | locus YGR092W, strain DBF2, stronger effect = lower value 0.775 | locus YHR079C, strain IRE1, stronger effect = lower value 0.654 | locus YHR082C, strain KSP1, stronger effect = lower value 0.835 | locus YIL147C, strain SLN1, stronger effect = lower value 0.953 | locus YJL095W, strain BCK1, stronger effect = lower value 0.738 | locus YJL128C, strain PBS2, stronger effect = lower value 0.877 | locus YJL157C, strain FAR1, stronger effect = lower value 0.857 | locus YJR016C, strain ILV3, stronger effect = lower value 0.961 | locus YJR066W, strain TOR1, stronger effect = lower value 0.834 | locus YKL048C, strain ELM1, stronger effect = lower value 0.886 | locus YKL067W, strain YNK1, stronger effect = lower value 0.82 | locus YKL101W, strain HSL1, stronger effect = lower value 0.798 | locus YKL193C, strain SDS22, stronger effect = lower value 0.948 | locus YKL203C, strain TOR2, stronger effect = lower value 0.947 | locus YLR133W, strain CKI1, stronger effect = lower value 0.829 | locus YLR403W, strain SFP1, stronger effect = lower value 0.87 | locus YML070W, strain DAK1, stronger effect = lower value 0.804 | locus YMR001C, strain CDC5, stronger effect = lower value 0.95 | locus YMR205C, strain PFK2 (second series), stronger effect = lower value 0.779 | locus YMR277W, strain FCP1, stronger effect = lower value 0.948 | locus YNL006W, strain LST8, stronger effect = lower value 0.954 | locus YNL020C, strain ARK1, stronger effect = lower value 0.782 | locus YNL161W, strain CBK1, stronger effect = lower value 0.97 | locus YNL183C, strain NPR1, stronger effect = lower value 0.732 | locus YNL207W, strain RIO2, stronger effect = lower value 0.954 | locus YNL222W, strain SSU72, stronger effect = lower value 0.946 | locus YNL307C, strain MCK1 (second series), stronger effect = lower value 0.785 | locus YOL078W, strain AVO1, stronger effect = lower value 0.956 | locus YOL136C, strain PFK27, stronger effect = lower value 0.797 | locus YOR061W, strain CKA2, stronger effect = lower value 0.875 | locus YOR119C, strain RIO1, stronger effect = lower value 0.929 | locus YOR231W, strain MKK1, stronger effect = lower value 0.688 | locus YOR329C, strain SCD5, stronger effect = lower value 0.954 | locus YPL031C, strain PHO85, stronger effect = lower value 0.851 | locus YPL153C, strain RAD53, stronger effect = lower value 0.885 | locus YPL204W, strain HRR25, stronger effect = lower value 0.869 | locus YPL209C, strain IPL1, stronger effect = lower value 0.959 | locus YPR025C, strain CCL1, stronger effect = lower value 0.953 | locus YPR106W, strain ISR1, stronger effect = lower value 0.937 | locus YPR111W, strain DBF20, stronger effect = lower value 0.929 | strain NNK1, stronger effect = lower value 0.903 | strain TSCII, stronger effect = lower value 0.95
